Source: PubChem
IL1B secr inh = qHTS for Inhibitors of Inflammasome Signaling: IL-1-beta AlphaLISA Primary Screen; activity change, % at 57.5 µM; THP-1 LPS/ATP IL-1B secretion, AlphaLISA, 16 h; stronger effect = lower value; 360,000 compounds, 4.7% hits; in the data active = activity change below about -50%; inconclusive = mostly about -30% to -49%
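THP-1 cells pretreated 1 hr with compounds (up to 57.5 uM final), then stimulated with LPS (250 ng/mL final) plus ATP (1.25 mM final); secreted IL-1B measured by AlphaLISA after 16 hr, decreased signal indicating inhibition.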
Giardia kill = Small Molecules that selectively kill Giardia lamblia: qHTS; 340,000 compounds, 0.15% hits; activity change, % at 7.66 µM, hits read low; Giardia lamblia trophozoite viability; in the data active = activity change below about -80%; inconclusive = between about -30% and that limit;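 note: parasites exposed to compound for two days anaerobically before the ATP read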
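Viability, read as ATP luminescence: trophozoites at 100 cells/well, compound added, 48 hrs anaerobic at 37 deg C, then 15-30 min room-temperature development before reading.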
SW480 rerep = A quantitative high throughput screen for small molecules that induce DNA re-replication in SW480 colon adenocarcinoma cells | SW480 DNA re-replication, Hoechst DNA content imaging, 48 h | Potency, µM (titrated, usually from 46.1 µM), hits mostly activators | 340,000 compounds, 1.8% hits | AID 624297, 2012; note: nearly all actives have a fitted effect of over 55% in size
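Quantitative HTS format with DMSO vehicle controls; 48 hr drug incubation at 37 C, then 40 min Hoechst staining and scanning imager measurement at 405 nm excitation.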
Vif-APOBEC3G blk = qHTS for Inhibitors of Vif-A3G Interactions: qHTS. DNA dC->dU-editing enzyme APOBEC-3G (Homo sapiens), Q9HC16. HeLa A3G-eYFP + Vif (tagged APOBEC3G with the HIV-1 protein that degrades it), YFP fluorescence, overnight. Potency, µM (highest dose often 46.1 µM), usual class: inhibitors. 410,000 compounds, 0.076% hits. AID 602310, 2012; note: nearly all actives have a fitted effect of over 60% in size
Target sequence (Q9HC16 whole entry, looked up): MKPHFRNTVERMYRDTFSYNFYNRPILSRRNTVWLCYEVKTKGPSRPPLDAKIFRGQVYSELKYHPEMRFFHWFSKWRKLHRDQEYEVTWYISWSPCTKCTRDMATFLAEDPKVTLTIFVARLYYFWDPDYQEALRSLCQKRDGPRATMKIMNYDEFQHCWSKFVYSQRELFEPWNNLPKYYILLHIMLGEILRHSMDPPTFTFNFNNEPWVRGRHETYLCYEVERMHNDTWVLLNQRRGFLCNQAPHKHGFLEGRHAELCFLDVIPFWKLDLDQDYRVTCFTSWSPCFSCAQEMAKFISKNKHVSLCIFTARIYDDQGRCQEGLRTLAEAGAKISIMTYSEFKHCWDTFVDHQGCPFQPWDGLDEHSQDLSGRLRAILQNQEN
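Read-out is eYFP fluorescence (Ex 488/Em 500-530) from Vif-expressing HeLa A3G-eYFP cells; more signal means A3G escaped Vif-mediated degradation. Cells plated overnight, compound pinned in, incubated overnight at 37 deg C.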
MCF10A rerep = A quantitative high throughput screen for small molecules that induce DNA re-replication in MCF 10a normal breast cells | AID 624296, 2012 | 350,000 compounds, 2.9% hits | Potency, µM (titrated, usually from 46.1 µM), usual class: activators | MCF 10A DNA re-replication, Hoechst nuclear intensity, 48 h; note: nearly all actives have a fitted effect of over 50% in size
Vif-APOBEC3F blk = qHTS for Inhibitors of Vif-A3F Interactions: qHTS; Potency, µM (titrated, usually from 46.1 µM); HeLa A3F-eYFP + Vif (tagged APOBEC3F with the HIV-1 protein that degrades it), YFP fluorescence increase; AID 602313, 2012; 390,000 compounds, 0.2% hits; note: nearly all actives have a fitted effect of over 65% in size
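Fluorescence increase (Ex 488/Em 500-530) after overnight compound treatment at 37 deg C flags inhibition of Vif-driven A3F-eYFP loss in stable HeLa A3F-eYFP/Vif cells seeded overnight beforehand.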
Hits are given with their value; – = inactive; ? = inconclusive; · = not tested or not shown; ! = not confirmed by another sample; [ ] = dose if it differs, or a comment. Rows were chosen to be rich in hits. Some 6.9% of all compounds tested hit in one or more screens of this group. Unless noted, calls come from the whole dose curve; as a rule, active = well fitted curve in the direction sought with a large enough effect; inconclusive = small, poorly fitted or top-dose-only effect, or another doubt; inactive = no such curve, though single readings can be large; an effect the other way counts as inactive or inconclusive.

SMILES | IL1B secr inh | Giardia kill | SW480 rerep | Vif-APOBEC3G blk | MCF10A rerep | Vif-APOBEC3F blk
O=C(CCl)NN1C(=O)NC(c2ccccc2)(c2ccccc2)C1=O | -117 | – | ? | – | ? | –
COC(=O)c1cccc(NC(=O)c2ccc(OC)c(Cl)c2)c1 | -72.1 | – | – | – | – | –
CC(=O)c1ccc(OCC(O)CN2CCN(CCN3C(=O)c4cccc5cccc(c45)C3=O)CC2)cc1 (centres undefined) | -72.9 | – | ? | – | ? | –
COc1ccc(-c2cc3ccccc3oc2=O)cc1NC(=O)c1ccc(Br)o1 | – | – | – | ? | – | ?
COc1ccc(C2CC(c3ccccc3)=NN2c2ccc(/C=N/NC(=O)c3ccncc3)cc2)cc1 (centres undefined) | – | – | ? | – | ? | –
Cc1cc(=O)[nH]c2c1c(C)nn2C1CCOC(C)(C)C1 (centres undefined) | – | – | 6.5µM | – | – | –
Cc1ccc(C)c(NCC(=O)c2ccc(Cl)cc2)c1 | – | – | ? | – | 23µM | –
CCc1ccc(NC(=O)N(Cc2c[nH]c3ccccc23)C2CCCCCC2)cc1 | · | – | · | – | · | –
O=C1NCC(c2ccccc2)C1C(=O)N/N=C\c1ccc(-c2ccc(Cl)c(Cl)c2)o1 (centres undefined) | -61.2 | – | – | – | ? | –
Cc1cc(Cl)ccc1NS(=O)(=O)c1c(C(=O)N2CCCCCC2)c(C)n(C)c1C | · | · | · | – | · | –
COc1ccccc1-n1cc(-c2ccc(Br)cc2)[nH]c1=S | – | – | ? | – | – | –
Cc1cccn2cc(CCNC(=O)Cc3cccs3)nc12 | -74 | – | – | – | – | –
O=C1CN(C(=O)c2ccccc2)c2ccccc2N1 | – | – | – | – | – | –
CCn1c2ccccc2c2cc(NC(=O)c3ccc(C)c([N+](=O)[O-])c3)ccc21 | – | – | – | – | – | –
Cc1ccc(-c2cc(C(F)(F)F)c(C#N)c(SCCC#N)n2)o1 | – | – | 9.2µM | – | ? | –
O=C(NNc1ncnc2c1cnn2-c1ccccc1)c1cccs1 | -60 | – | – | – | – | –
CCOC(=O)/C=C/C(=O)Nc1ccccc1-c1ccccc1NC(=O)/C=C/C(=O)OCC | -83 | – | 4.6µM | ? | 5.8µM | –
CC(=O)C1(O)C(C)CC2C3CCC4CC(O)CCC4(C)C3=CCC21C (centres undefined) | – | – | ? | – | 18.4µM | –
COc1cccc(Nc2nc(-c3cccs3)nc3ccccc23)c1 | -58 | – | ? | – | ? | –
Cc1cccc(-n2nnnc2S(C)(=O)=O)c1 | · | · | · | ? | · | –
COc1ccc(CNC(=O)c2ccc3c(c2)N(Cc2ccccc2C)C(=O)c2ccccc2S3=O)cc1 (centres undefined) | · | · | · | – | · | –
O=C(/C=C(/c1ccc(Cl)cc1)n1cncn1)c1ccccc1 | -58 | – | ? | – | ? | ?
O=c1ccc2nc3ccccc3sc-2c1 | -102.5 | · | · | – | · | ·
Cc1ccccc1Cn1nnc(C(=O)Nc2ccc3c(c2)OCCO3)c1N | ? | – | – | – | – | –
CCC(=O)Nc1ccc(/C=C(\C(C)=O)C(=O)c2ccccc2)cc1 | -98 | – | – | ? | ? | –
Cc1ccc(C(=O)c2sc(Nc3ccc(F)cc3)nc2N)c(C)c1 | · | · | · | – | · | –
Cc1cccc(N2CC(C(=O)Nc3cccc(S(=O)(=O)N4CCCCC4)c3)CC2=O)c1C (centres undefined) | -51 | – | – | – | – | –
Cc1cccc(N2CCN(S(=O)(=O)c3ccc(-c4cc(C(F)(F)F)on4)s3)CC2)c1C | · | · | · | – | · | –
O=C(Cn1ncc2c1-c1ccccc1OC2)N1CCN(Cc2ccccc2)CC1 | – | – | – | – | – | –
